# PubChem BioAssay (NCI)
# This is part of a sample that, as a whole, favours compounds with a hit. Of some 79,000 tested, about 15% had one in any assay. Values without a mark were called inactive. Calls of active or inactive are those of the source. No stated cut-off is given here; in the data, active means growth inhibition above about 70%; inactive means the rest.
# Legend:
# [1] = NCI Yeast Anticancer Drug Screen. Data for the rad52 strain (AID 147);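 further: 0% = growth of vehicle-treated control cultures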; conditions: S. cerevisiae rad52 mutant growth inhibition, active compounds read high
# Method in brief: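 Inhibition of yeast growth, referenced to vehicle controls, was the measured output for a strain with defective DNA damage repair.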
# [2] = NCI Yeast Anticancer Drug Screen. Data for the wt1 strain (AID 149);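 further: 0% = growth of vehicle-treated wt1 cultures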; conditions: S. cerevisiae wt1 strain (SPY 50644) growth inhibition, active compounds read high
# Method in brief: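 Using yeast strain wt1, compound-induced growth inhibition was determined against vehicle-treated cultures.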
# [3] = NCI Yeast Anticancer Drug Screen. Data for the rad50EPP+ strain (AID 151);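 further: 0% = growth of vehicle-treated control cultures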; conditions: S. cerevisiae rad50 mutant strain, active compounds read high
# Method in brief: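 Genetically defined yeast (rad50EPP+, DNA damage repair alteration) is grown with compound, and inhibition of growth is expressed relative to vehicle-treated controls.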
# [4] = NCI Yeast Anticancer Drug Screen. Data for the mgt1 strain (AID 153); conditions: S. cerevisiae mgt1 mutant growth inhibition, active compounds read high
# Method in brief: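 In the mgt1 strain, test compounds were added and growth inhibition was determined relative to vehicle-treated controls.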
# [5] = NCI Yeast Anticancer Drug Screen. Data for the mec2-1 strain (AID 157); conditions: S. cerevisiae mec2-1 strain, active compounds read high
# Method in brief: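 Each compound was tested on mec2-1 yeast, a strain altered in DNA damage repair or cell cycle control. Growth inhibition is reported relative to vehicle.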
# [6] = NCI Yeast Anticancer Drug Screen. Data for the rad14 strain (AID 159);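 further: 0% = growth of vehicle-treated control cultures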; conditions: S. cerevisiae rad14 strain growth inhibition, active compounds read high
# Method in brief: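 Screen for anticancer potential: a yeast strain altered in DNA damage repair is grown with compound, and reduced growth is quantified against vehicle controls.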
# [7] = NCI Yeast Anticancer Drug Screen. Data for the sgs1 mgt1 strain (AID 161);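 further: 0% = growth of cultures given vehicle only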; conditions: S. cerevisiae sgs1 mgt1 strain, active compounds read high
# Method in brief: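 Genetically altered yeast, compound exposure, growth inhibition relative to vehicle.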
# [8] = NCI Yeast Anticancer Drug Screen. Data for the CLN2oe strain (AID 163);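 further: 0% = growth of vehicle-only control cultures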; conditions: S. cerevisiae CLN2oe strain, active compounds read high
# Method in brief: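 First, the altered yeast strain was treated with each compound; second, its growth was measured; finally, inhibition was derived by comparison with vehicle controls.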
# [9] = NCI Yeast Anticancer Drug Screen. Data for the cln2 rad14 strain (AID 165);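 further: 0% = growth equal to vehicle treated cultures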; conditions: S. cerevisiae cln2 rad14 strain, active compounds read high
# Method in brief: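 Test compounds were added to cln2 rad14 yeast cultures; inhibition of growth was then determined by comparison with vehicle treatment.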
# [10] = NCI Yeast Anticancer Drug Screen. Data for the bub3 strain (AID 167); conditions: S. cerevisiae bub3 mutant strain, active compounds read high
# Method in brief: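 Screening used yeast with an engineered genetic alteration affecting cell cycle control. Compound-exposed cultures were compared with vehicle cultures, and reduced growth was taken as inhibition.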
# [11] = NCI Yeast Anticancer Drug Screen. Data for the wt2 strain (AID 169);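 further: 0% = growth of vehicle-treated yeast cultures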; conditions: S. cerevisiae wt2 strain growth inhibition, active compounds read high
# Method in brief: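 The panel's yeast strains carry defined changes in DNA repair or cell cycle genes. Each strain is grown with compound, and growth loss is scored relative to vehicle.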
# [12] = NCI Yeast Anticancer Drug Screen. Data for the mlh1 strain (AID 171);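 further: 0% = growth of vehicle-treated control cultures of the same strain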; conditions: S. cerevisiae mlh1 strain growth inhibition, active compounds read high
# Method in brief: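 Inhibition values reflect reduced yeast growth in the presence of compound, referenced to vehicle controls, using a strain chosen for its alteration in DNA repair or cell cycle control.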
# [13] = NCI Yeast Anticancer Drug Screen. Data for the sgs1 strain (AID 173);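 further: 0% = growth of vehicle-only control cultures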; conditions: S. cerevisiae sgs1 mutant, active compounds read high
# Method in brief: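 Vehicle-treated cultures served as reference for growth inhibition of a yeast strain altered in DNA damage repair or cell cycle control after compound exposure.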
# [14] = NCI Yeast Anticancer Drug Screen. Data for the mlh1 rad18 strain (AID 175); conditions: S. cerevisiae mlh1 rad18 strain growth inhibition, active compounds read high
# Method in brief: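 Inhibition values reflect reduced growth of mutant yeast versus vehicle-treated controls following compound exposure; the mutations affect DNA damage repair.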
# [15] = NCI Yeast Anticancer Drug Screen. Data for the rad18 strain (AID 177); conditions: S. cerevisiae rad18 mutant growth inhibition, active compounds read high
# Method in brief: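 Steps: expose repair-mutant yeast to compound; measure growth; express as inhibition relative to vehicle control.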
# [16] = NCI Yeast Anticancer Drug Screen. Data for the rad50 strain (AID 155);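 further: 0% = growth of vehicle-only cultures of the same strain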; conditions: S. cerevisiae rad50 strain growth inhibition, active compounds read high
# Method in brief: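 Relative growth inhibition (compound vs vehicle) was measured in yeast with a defined repair-gene alteration.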
# [17] = at 5.0 µM (retest, dose inferred, filed as 0.5)
# [18] = at 50.0 µM (retest, dose inferred, filed as 5.0)
structure (smiles),measurement,setting,value
N#CN=Nc1cc(Cl)c(N=NC#N)cc1Cl,growth inhibition,[1]; at 1.2 µM,-27%
same,growth inhibition,[1]; at 3.7 µM,-19%
same,growth inhibition,[1]; at 11.0 µM,-18%
same,growth inhibition,[1]; at 33.0 µM,2%
same,growth inhibition,[1]; at 100.0 µM,68%
same,growth inhibition,[2]; at 1.2 µM,-6%
same,growth inhibition,[2]; at 3.7 µM,-5%
same,growth inhibition,[2]; at 11.0 µM,-6%
same,growth inhibition,[2]; at 33.0 µM,-3%
same,growth inhibition,[2]; at 100.0 µM,47%
same,growth inhibition,[3]; at 1.2 µM,-4%
same,growth inhibition,[3]; at 3.7 µM,-3%
same,growth inhibition,[3]; at 11.0 µM,6%
same,growth inhibition,[3]; at 33.0 µM,31%
same,growth inhibition,[3]; at 100.0 µM,79% (active)
same,growth inhibition,[4]; at 1.2 µM,-10%
same,growth inhibition,[4]; at 3.7 µM,-6%
same,growth inhibition,[4]; at 11.0 µM,-6%
same,growth inhibition,[4]; at 33.0 µM,28%
same,growth inhibition,[4]; at 100.0 µM,70% (active)
same,growth inhibition,[5]; at 1.2 µM,-14%
same,growth inhibition,[5]; at 3.7 µM,-17%
same,growth inhibition,[5]; [17],12%
same,growth inhibition,[5]; at 11.0 µM,-18%
same,growth inhibition,[5]; at 33.0 µM,-3%
same,growth inhibition,[5]; [18],87% (active)
same,growth inhibition,[5]; at 50.0 µM,46%
same,growth inhibition,[5]; at 100.0 µM,78% (active)
same,growth inhibition,[6]; at 1.2 µM,1%
same,growth inhibition,[6]; at 3.7 µM,4%
same,growth inhibition,[6]; at 11.0 µM,11%
same,growth inhibition,[6]; at 33.0 µM,32%
same,growth inhibition,[6]; at 100.0 µM,85% (active)
same,growth inhibition,[7]; [17],-5%
same,growth inhibition,[7]; [18],-4%
same,growth inhibition,[7]; at 50.0 µM,60.2%
same,growth inhibition,[8]; at 1.2 µM,-25%
same,growth inhibition,[8]; at 3.7 µM,-6%
same,growth inhibition,[8]; at 11.0 µM,-6%
same,growth inhibition,[8]; at 33.0 µM,-8%
same,growth inhibition,[8]; at 100.0 µM,67%
same,growth inhibition,[9]; [17],33%
same,growth inhibition,[9]; [18],55%
same,growth inhibition,[9]; at 50.0 µM,20.6%
same,growth inhibition,[10]; at 1.2 µM,-19%
same,growth inhibition,[10]; at 3.7 µM,2%
same,growth inhibition,[10]; [17],-1%
same,growth inhibition,[10]; at 11.0 µM,-7%
same,growth inhibition,[10]; at 33.0 µM,25%
same,growth inhibition,[10]; [18],96% (active)
same,growth inhibition,[10]; at 50.0 µM,43.8%
same,growth inhibition,[10]; at 100.0 µM,88% (active)
same,growth inhibition,[11]; at 1.2 µM,2%
same,growth inhibition,[11]; at 3.7 µM,1%
same,growth inhibition,[11]; at 11.0 µM,0%
same,growth inhibition,[11]; at 33.0 µM,3%
same,growth inhibition,[11]; at 100.0 µM,30%
same,growth inhibition,[12]; at 1.2 µM,22%
same,growth inhibition,[12]; at 3.7 µM,10%
same,growth inhibition,[12]; at 11.0 µM,12%
same,growth inhibition,[12]; at 33.0 µM,29%
same,growth inhibition,[12]; at 100.0 µM,87% (active)
same,growth inhibition,[13]; at 1.2 µM,-25%
same,growth inhibition,[13]; at 3.7 µM,-15%
same,growth inhibition,[13]; at 11.0 µM,-13%
same,growth inhibition,[13]; at 33.0 µM,13%
same,growth inhibition,[13]; at 100.0 µM,94% (active)
same,growth inhibition,[14]; [17],-10%
same,growth inhibition,[14]; [18],98% (active)
same,growth inhibition,[14]; at 50.0 µM,38.2%
same,growth inhibition,[15]; at 1.2 µM,-8%
same,growth inhibition,[15]; at 3.7 µM,-16%
same,growth inhibition,[15]; at 11.0 µM,-11%
same,growth inhibition,[15]; at 33.0 µM,14%
same,growth inhibition,[15]; at 100.0 µM,82% (active)
S=C(N/N=C/c1ccccn1)Nc1ccc(Cl)cc1,growth inhibition,[1]; at 1.2 µM,-5%
same,growth inhibition,[1]; at 3.7 µM,-5%
same,growth inhibition,[1]; at 11.0 µM,-3%
same,growth inhibition,[1]; at 33.0 µM,15%
same,growth inhibition,[1]; at 100.0 µM,59%
same,growth inhibition,[2]; at 1.2 µM,-7%
same,growth inhibition,[2]; at 3.7 µM,-5%
same,growth inhibition,[2]; at 11.0 µM,-5%
same,growth inhibition,[2]; at 33.0 µM,8%
same,growth inhibition,[2]; at 100.0 µM,42%
same,growth inhibition,[3]; at 1.2 µM,-3%
same,growth inhibition,[3]; at 3.7 µM,-3%
same,growth inhibition,[3]; at 11.0 µM,1%
same,growth inhibition,[3]; at 33.0 µM,-6%
same,growth inhibition,[3]; at 100.0 µM,-12%
same,growth inhibition,[16]; at 1.2 µM,-5%
same,growth inhibition,[16]; at 3.7 µM,-7%
same,growth inhibition,[16]; [17],-7%
same,growth inhibition,[16]; at 11.0 µM,-27%
same,growth inhibition,[16]; at 33.0 µM,19%
same,growth inhibition,[16]; [18],95% (active)
same,growth inhibition,[16]; at 50.0 µM,55.5%
same,growth inhibition,[16]; at 100.0 µM,59%
same,growth inhibition,[5]; at 1.2 µM,-5%
same,growth inhibition,[5]; at 3.7 µM,-6%
same,growth inhibition,[5]; [17],71% (active)
same,growth inhibition,[5]; at 11.0 µM,-3%
same,growth inhibition,[5]; at 33.0 µM,10%
same,growth inhibition,[5]; [18],95% (active)
same,growth inhibition,[5]; at 50.0 µM,56.2%
same,growth inhibition,[5]; at 100.0 µM,63%
same,growth inhibition,[6]; at 1.2 µM,-3%
same,growth inhibition,[6]; at 3.7 µM,0%
same,growth inhibition,[6]; at 11.0 µM,0%
same,growth inhibition,[6]; at 33.0 µM,27%
same,growth inhibition,[6]; at 100.0 µM,80% (active)
same,growth inhibition,[7]; [17],27%
same,growth inhibition,[7]; [18],96% (active)
same,growth inhibition,[7]; at 50.0 µM,83.8% (active)
same,growth inhibition,[8]; at 1.2 µM,-3%
same,growth inhibition,[8]; at 3.7 µM,-14%
same,growth inhibition,[8]; at 11.0 µM,-12%
same,growth inhibition,[8]; at 33.0 µM,11%
same,growth inhibition,[8]; at 100.0 µM,79% (active)
same,growth inhibition,[9]; [17],38%
same,growth inhibition,[9]; [18],90% (active)
same,growth inhibition,[9]; at 50.0 µM,71.9% (active)
same,growth inhibition,[10]; at 1.2 µM,-5%
same,growth inhibition,[10]; at 3.7 µM,0%
same,growth inhibition,[10]; [17],19%
same,growth inhibition,[10]; at 11.0 µM,-2%
same,growth inhibition,[10]; at 33.0 µM,-3%
same,growth inhibition,[10]; [18],96% (active)
same,growth inhibition,[10]; at 50.0 µM,79.6% (active)
same,growth inhibition,[10]; at 100.0 µM,49%
same,growth inhibition,[11]; at 1.2 µM,-6%
same,growth inhibition,[11]; at 3.7 µM,-6%
same,growth inhibition,[11]; at 11.0 µM,-4%
same,growth inhibition,[11]; at 33.0 µM,9%
same,growth inhibition,[11]; at 100.0 µM,39%
same,growth inhibition,[12]; at 1.2 µM,-5%
same,growth inhibition,[12]; at 3.7 µM,-9%
same,growth inhibition,[12]; at 11.0 µM,-5%
same,growth inhibition,[12]; at 33.0 µM,12%
same,growth inhibition,[12]; at 100.0 µM,51%
same,growth inhibition,[13]; at 1.2 µM,-5%
same,growth inhibition,[13]; at 3.7 µM,-4%
same,growth inhibition,[13]; at 11.0 µM,-2%
same,growth inhibition,[13]; at 33.0 µM,22%
same,growth inhibition,[13]; at 100.0 µM,66%
same,growth inhibition,[14]; [17],44%
same,growth inhibition,[14]; [18],95% (active)
same,growth inhibition,[14]; at 50.0 µM,78.8% (active)
same,growth inhibition,[15]; at 1.2 µM,-6%
same,growth inhibition,[15]; at 3.7 µM,-3%
same,growth inhibition,[15]; at 11.0 µM,-5%
same,growth inhibition,[15]; at 33.0 µM,2%
same,growth inhibition,[15]; at 100.0 µM,67%
